Sampled rows, rich in hits. Any-hit rate of the full collection: about 19%.
SW480 rereplic: A quantitative high throughput screen for small molecules that induce DNA re-replication in SW480 colon adenocarcinoma cells | SW480 DNA re-replication, Hoechst DNA content imaging, 48 h | Potency, µM (highest dose often 46.1 µM), inactives show at the highest dose re-replication activation, most hits filed as activators | 1.8% of 340,000 active; further: potency means the concentration at half of the fitted maximal effect; % of control where 0% means no effect; nearly all actives have a fitted effect of over 55% in size
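Per well, 250 cells were exposed to pinned compound for 48 hr. Nuclear DNA was visualised with Hoechst (40 min, 37 C) and total object intensity recorded by fluorescence scanning.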
DT40 TDP1 no CPT: qHTS for Inhibitors of human tyrosyl-DNA phosphodiesterase 1 (TDP1): qHTS in cells in absence of CPT; DT40 Tdp1-/- hTDP1 cells, no CPT, ATP luminescence, 48 h; AID 686978, 2013; Potency, µM (doses to about 46.2 µM), inactives show at the highest dose activity change, negative = growth inhibition, hits mostly inhibitors; 15% of 420,000 active; further: potency means the concentration at half of the fitted maximal effect; on the % scale 0 is the no-effect control and ±100 the full control effect; nearly all actives have a fitted effect of over 55% in size
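Readout: luminescence from CellTiter-Glo after 30 min in the dark at RT. Cells: DT40 Tdp1-/- with stable hTDP1, 400/well. Exposure: compounds alone, ≥48 hr, 37 °C.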
MCF10A rereplic: A quantitative high throughput screen for small molecules that induce DNA re-replication in MCF 10a normal breast cells; AID 624296, 2012; MCF 10A DNA re-replication, Hoechst nuclear intensity, 48 h; Potency, µM (top dose mostly 46.1 µM), inactives show at the top dose activity, positive = re-replication, usual class: activators; 2.9% of 350,000 active; further: potency means the concentration at half of the fitted maximal effect; % of control where 0% means no effect; nearly all actives have a fitted effect of over 50% in size
BCR signal inh: qHTS Assay to Find Inhibitors of Chronic Active B-Cell Receptor Signaling. ABC-DLBCL IkBa-CBG/CBR reporter, luminescence ratio, 4 h. Potency, µM (highest dose often 46.1 µM), for inactives: top-dose activity change, negative = inhibition, usual class: inhibitors. 0.05% of 340,000 active; active means well fitted inhibition curve with a large enough effect in the signal ratio, with a control signal flat, not every such curve was filed as active; inconclusive means small, poorly fitted or top-dose-only effect, or effect the other way, or a change in a side signal; the % refers to the signal ratio;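 further: potency means the concentration at half of the fitted maximal effect; plate controls were basal doxycycline-induced cells for no effect and cells given 10 µM MG132 for full effect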
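TMD8 human ABC-DLBCL cells with doxycycline-inducible IκBα–green luciferase fusion and unfused red luciferase, in 0.5% FBS medium; compounds up to 46 uM, 4 h at 37C. Green/red luminescence ratio, filter-overlap corrected, fitted to concentration-response curves.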
DT40 TDP1 CPT: qHTS for Inhibitors of human tyrosyl-DNA phosphodiesterase 1 (TDP1): qHTS in cells in presence of CPT | chicken DT40 Tdp1-/-;hTDP1 cells + 20 nM CPT, ATP luminescence, 48 h | Potency, µM (series often up to 46.2 µM), for the others: at the top dose activity change, negative = growth inhibition, actives largely listed as inhibitors | 12% of 420,000 active | AID 686979, 2013; further: potency means the concentration at half of the fitted maximal effect; on the % scale 0 is the no-effect control and ±100 the full control effect; nearly all actives have a fitted effect of over 55% in size
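Cell growth measured by CellTiter-Glo luminescence after a minimum 48 h, 37 C compound exposure with 20 nM CPT in Tdp1-knockout DT40 cells stably expressing hTDP1, seeded 400/well; qHTS titration format.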
IL1B secr inh: qHTS for Inhibitors of Inflammasome Signaling: IL-1-beta AlphaLISA Primary Screen; THP-1 LPS/ATP IL-1B secretion, AlphaLISA, 16 h; active compounds read low; activity change, % at 57.5 µM; 4.7% of 360,000 active; AID 743279, 2014; in the data active means activity change below about -50%; inconclusive means mostly about -30% to -49%; further: on the % scale 0 is the no-effect control and ±100 the full control effect
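THP-1 cells pretreated 1 hr with compounds (up to 57.5 uM final), then stimulated with LPS (250 ng/mL final) plus ATP (1.25 mM final); secreted IL-1B measured by AlphaLISA after 16 hr, decreased signal indicating inhibition.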
* hit, by the source's call; ? = inconclusive; . = no result given; [ ] = dose if it differs, or a comment. Unless noted, the call rests on the fitted dose curve; in most records, active means well fitted curve in the direction sought with a large enough effect; inconclusive means small, poorly fitted or top-dose-only effect, or another doubt; inactive means no such curve, though single readings can be large; an effect the other way counts as inactive or inconclusive.

SMILES	SW480 rereplic	DT40 TDP1 no CPT	MCF10A rereplic	BCR signal inh	DT40 TDP1 CPT	IL1B secr inh
N#CC1(NC(=O)COC(=O)Cn2[nH]c(=O)c3ccccc3c2=O)CCCCC1	-4%	1%	-1%	2%	-10%	-2
C[C@@H](N)CCCP(=O)(O)O	.	-20%	.	.	-22%	.
Cc1noc(C)c1S(=O)(=O)N1CCN(C(c2ccccc2)c2ccc(Cl)cc2)CC1 (stereo not drawn)	-3%	13µM*	15%	-1%	?	46
COc1ccc(S(=O)(=O)NCCN2CCNC2=O)cc1OC	0%	-12%	6%	1%	-1%	13
CN(Cc1ccco1)C(=O)[C@H](Cc1ccccc1)NC(=O)CC[C@H]1O[C@@H](n2ccc(=O)[nH]c2=O)[C@H](O)[C@@H]1O	.	11%	.	.	-2%	-4
Cc1ccc(Nc2nc(N)c([N+](=O)[O-])c(NCc3ccco3)n2)cc1C	18%	?	?	?	26µM*	-71*
O=C(O)c1ccc(Nc2c3ccccc3nc3ccccc23)cc1	?	2.1µM*	21µM*	1%	1.3µM*	-13
CC(C)(C)OC(=O)N1CCN(CCNC(=O)c2ccccc2)CC1	2%	-1%	-4%	3%	-11%	24
O=C(CCCl)Nc1nnc(SCC(=O)NC2CCCC2)s1	8.2µM*	3.3µM*	18µM*	?	3.3µM*	-88*
O=C(N/N=C\c1ccc(COc2ccc([N+](=O)[O-])cc2)o1)c1ccc(Cl)cc1	-3%	?	27%	3%	?	-60*
CCCCN(C(=O)COC(=O)COc1c(C)cc(C)cc1C)c1c(N)n(CCC)c(=O)[nH]c1=O	-109%	-1%	-22%	-5%	8%	53
CC(=O)NC(=S)Nc1ccc(NC(=O)COc2ccc(C(C)C)cc2)cc1	2%	-22%	1%	-3%	-4%	54
c1ccc(COc2ccc(-c3cc4nc(NCCN5CCOCC5)ccn4n3)cc2)cc1	.	21µM*	.	.	?	-29
O=C(Nc1ccc(OC(F)(F)F)cc1)C1CCCN(S(=O)(=O)c2cccnc2)C1 (stereo not drawn)	12%	13µM*	?	?	18µM*	7
CCCCN1C(=N)N([C@@H](CN2CCC[C@H]2CN2C(N)=NC[C@@H]2Cc2ccccc2)C(C)C)C[C@H]1Cc1ccccc1	-1%	16µM*	10%	2%	?	-6
Cc1ccc(S(=O)(=O)NNC(=O)Nc2ccc(Cl)c(Cl)c2)cc1	-2%	16µM*	0%	?	?	10
COc1ccc2c(c1)c(C(=O)N/N=C/c1ccc(Br)cc1)c(C)n2C	10µM*	10µM*	13µM*	-6%	10µM*	-22
COc1ccccc1NC(=O)Cn1cc(C(=O)c2ccco2)c2ccccc21	7%	-10%	28%	?	-5%	-50*
COC(=O)c1ccc(C)c(NS(=O)(=O)c2ccc(C)c([N+](=O)[O-])c2)c1	0%	?	?	2%	-24%	19
C[C@H]1C[C@@H]2[C@H]3CCC4=CC(=O)C=C[C@@]4(C)[C@@]3(Cl)[C@@H](O)C[C@]2(C)[C@]1(OC(=O)c1ccco1)C(=O)CCl	-1%[20.6 µM]	.	3%[20.6 µM]	.	.	.
Cc1ccc(-n2nc3c(=O)n(C(C)C(=O)NCc4ccccc4C)nc(C)c3c2C)cc1 (stereo not drawn)	.	23µM*	.	.	?	.
CN1CCN(c2ccc([N+](=O)[O-])cc2NC(=O)c2cccs2)CC1	7%	23µM*	9%	6%	?	-24
Cc1noc(C)c1C(=O)N1CCC1(C)C(=O)NS(=O)(=O)c1ccc(F)cc1F (stereo not drawn)	.	0%	.	.	4%	8
COc1cccc(C(=O)Nc2nnc(-c3ccc(Cl)cc3)o2)c1	10%	10µM*	9%	?	10µM*	14
Cc1ccc(C(=O)n2c3ccccc3c3ccccc32)cc1	21µM*	6.5µM*	?	2%	5.8µM*	43
SMILES	SW480 rereplic	DT40 TDP1 no CPT	MCF10A rereplic	BCR signal inh	DT40 TDP1 CPT	IL1B secr inh
CCOc1ccc(S(=O)(=O)N2CCN(C(=O)C3CCC3)CC2)cc1	-1%	?	5%	-5%	?	7
O=C(O)C1CC=CCC1C(=O)N1CCN(c2nc(-c3ccccc3Cl)c3cc(Br)ccc3n2)CC1 (stereo not drawn)	18µM*	?	23µM*	-4%	-29%	9
Cc1nn(-c2cc(C)c3ccccc3n2)c2c1CCC2	-4%	23µM*	-1%	2%	?	-4
COc1ccccc1N1CCN(C(=O)c2oc3c(c2C)C(=O)CC(C)(C)C3)CC1	-6%	6.5µM*	-4%	?	15µM*	-6
CC(C)COC(=O)C(C#N)c1nc2ccccc2nc1N1CCN(Cc2ccccc2)CC1 (stereo not drawn)	-6%	?	?	?	?	-12
CCCC(=O)Nc1nn(C)c2nc3ccc(C)cc3cc12	?	21%	20%	19%	9%	18
Cc1nn(-c2ccccc2)c2c1cc1c(=O)n(C)c(=O)nc-1n2-c1cccc(Cl)c1	.	-23%	.	.	0%	.
Cc1cccc(C(=O)NCC(c2cccs2)N2CCOCC2)c1 (stereo not drawn)	?	-17%	?	11%	-8%	10
CCOC(=O)c1c(CCl)nc2ccccc2c1C	-2%	?	8%	?	?	-5
COc1ccc2c(c1)-c1nc(-n3ncc(C(=O)NCC4CCCN(C)C4)c3C3CC3)ncc1CC2 (stereo not drawn)	.	-18%	.	.	4%[9.04 µM]	.
Cc1cc(=O)n2nc(N3CCC(C(=O)Nc4ccc(Br)cc4F)CC3)sc2n1	.	3%	.	.	?	.
COc1cccc(N2CCN(C(=O)c3ccc4ccccc4c3)CC2)c1	10%	?	?	?	?	-10
COc1ccc(CCN2C(=O)c3cccc4cccc(c34)C2=O)cc1OC	-2%	?	8%	0%	-22%	6
COc1cccc(OC)c1OCCN1CCN(C(c2ccccc2)c2ccccc2)CC1	18%	?	?	?	?	-53*
FC(F)(F)c1cc(C(F)(F)F)c2ccc(N/N=C/c3ccccc3)nc2n1	-2%	3%	0%	-13%	2%	-8
CCC(C)c1ccc(NC(=S)N2CCN(C(=O)C3CCCO3)CC2)cc1 (stereo not drawn)	8%	-4%	2%	1%	11%	2
CC(=O)CC1c2ccccc2C=C(c2ccsc2)N1c1ccc(-c2cccs2)cc1 (stereo not drawn)	.	10µM*	.	.	10µM*	51
Cc1ccc(Nc2cc(-n3nc(C)cc3C)ncn2)cc1	2%	-28%	6%	16%	-21%	-24
